Source: PubChem BioAssay (EPA / NIEHS)
Inconclusive results are not listed. Active and inactive are the calls of the source. How the source made its calls: active means hit-call score of the fitted dose curve at least 0.9, where 1 is the maximum; inconclusive means response in the unintended direction; inactive means score below 0.9.

Experiments:
[1] = ATG_Hpa5_TRANS: Attagene TRANS-FACTORIAL HepG2 Assay for human GAL4-Hpa5 Hepatocyte Transcription Factor Basal Promoter (AID 2282975); details: HepG2 Attagene GAL4-Hpa5 transcription reporter;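 further: hits are increases in reporter mRNA over DMSO baseline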
Method in brief: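 Basal-promoter GAL4 background control within the HepG2 trans-factorial panel of transiently transfected reporter units. Reporter mRNA is measured 24 h after dosing by RT-PCR and capillary electrophoresis, fitted for gain of signal versus DMSO.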

[2] = ATG_GAL4_TRANS: Attagene TRANS-FACTORIAL HepG2 Assay for GAL4 (Internal Marker) (AID 2282976); details: HepG2 Attagene TRANS GAL4 internal marker reporter
Method in brief: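 Liver HepG2 line bearing multiplexed GAL4-UAS reporter constructs; 24 h chemical treatment. Transcripts were quantified as fluorescent fragments on capillary electrophoresis after RT-PCR and HpaI cut, with activity fitted upward from DMSO.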

[3] = target: Glucocorticoid receptor (Homo sapiens) (UniProt P04150); experiment: ATG_GR_TRANS: Attagene TRANS-FACTORIAL HepG2 Assay for human Glucocorticoid Receptor (GR) (AID 2282978); details: HepG2 Attagene TRANS GR reporter, mRNA transcription;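 further: activators score as hits since higher reporter transcript over DMSO is fitted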
Method in brief: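 HepG2 transient transfection, multiple reporter units, GAL4-UAS under NR-GAL4 chimera control. 24 h treatment. Reporter mRNA by RT-PCR/CE fluorescence, DMSO as negative control.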

[4] = ATG_M_06_TRANS: Attagene TRANS-FACTORIAL HepG2 Assay for M06 Transcription Factor (Internal Marker) (AID 2282983); details: HepG2 Attagene TRANS M06 internal marker reporter;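 further: reporter transcript level by RT-PCR then capillary electrophoresis fluorescence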
Method in brief: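 Internal-marker background readout from a multiplexed TRANS reporter system in HepG2; 24 h dosing; mRNA induction quantified by RT-PCR plus capillary electrophoresis fluorescence; DMSO as negative control and baseline.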

[5] = target: Estrogen-related receptor gamma (Homo sapiens) (UniProt P62508); experiment: ATG_ERRg_TRANS: Attagene TRANS-FACTORIAL HepG2 Assay for human Estrogen-Related Receptor gamma (ERRg) (AID 2282977); details: HepG2 Attagene TRANS reporter, ERRg transactivation;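 further: hits increase reporter signal over DMSO so potencies reflect activators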
Method in brief: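 Transfect HepG2 with multiple GAL4-UAS reporter transcription units; dose chemicals 24 h; isolate RNA, reverse-transcribe with oligo(dT), PCR-amplify, label with 6-FAM, digest with HpaI; size fragments by capillary electrophoresis. DMSO serves as negative control.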

[6] = target: Bile acid receptor (Homo sapiens) (UniProt Q96RI1); experiment: ATG_FXR_TRANS: Attagene TRANS-FACTORIAL HepG2 Assay for Farnesoid X Receptor (FXR) (AID 2282979); details: HepG2 Attagene TRANS FXR-GAL4 reporter transcription;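 further: hits raise reporter mRNA above DMSO so AC50 marks FXR activation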
Method in brief: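 After 24 h chemical treatment of transfected HepG2 cells, GAL4-UAS reporter transcripts driven by an exogenous FXR-GAL4 fusion were measured by RT-PCR and capillary electrophoresis. Increases over DMSO were fitted.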

[7] = target: Hepatocyte nuclear factor 4-alpha (Homo sapiens) (UniProt P41235); experiment: ATG_HNF4a_TRANS: Attagene TRANS-FACTORIAL HepG2 Assay for human Hepatocyte Nuclear Factor 4 alpha (HNF4a) (AID 2282982); details: HepG2 HNF4a transactivation reporter, mRNA readout
Method in brief: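 Readout is fluorescent reporter-transcript fragments resolved by capillary electrophoresis after RT-PCR from HepG2 cells dosed for 24 h. Cells carried transfected GAL4-UAS reporter constructs measuring exogenous NR-GAL4 chimera activity; DMSO served as baseline.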

[8] = ATG_M_32_TRANS: Attagene TRANS-FACTORIAL HepG2 Assay for M32 Transcription Factor (Internal Marker) (AID 2282984); details: HepG2 Attagene TRANS M32 internal marker reporter
Method in brief: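 Measures reporter mRNA induction in human HepG2 liver cells after 24 h chemical treatment. Transcripts from transiently transfected GAL4-UAS reporter units are amplified, fluorescently labelled and sized by capillary electrophoresis; gain of signal relative to DMSO.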

[9] = target: Oxysterols receptor LXR-alpha (Homo sapiens) (UniProt Q13133); experiment: ATG_LXRa_TRANS: Attagene TRANS-FACTORIAL HepG2 Assay for human Liver X Receptor alpha (LXRa) (AID 2282980); details: HepG2 Attagene TRANS reporter, LXRa transactivation
Method in brief: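 In this multiplexed TRANS system, compounds act on HepG2 cells carrying GAL4-UAS reporter units and a receptor-GAL4 fusion for 24 h. Induced reporter RNA is amplified, fluorescently labelled and sized by capillary electrophoresis, with DMSO as baseline.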

[10] = target: Oxysterols receptor LXR-beta (Homo sapiens) (UniProt P55055); experiment: ATG_LXRb_TRANS: Attagene TRANS-FACTORIAL HepG2 Assay for human Liver X Receptor beta (LXRb) (AID 2282981); details: HepG2 Attagene TRANS GAL4-LXRb reporter, mRNA
Method in brief: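 Transient transfection HepG2 (multiplexed RTUs, GAL4-UAS); NR-Gal4 chimera; 24 h exposure; RNA → RT-PCR → 6-FAM primer extension → HpaI → CE; increase vs DMSO.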

Measured: outcome

Chain of Estrogen-related receptor gamma (Homo sapiens) (P62508 whole entry, looked up, the tested form may be a part): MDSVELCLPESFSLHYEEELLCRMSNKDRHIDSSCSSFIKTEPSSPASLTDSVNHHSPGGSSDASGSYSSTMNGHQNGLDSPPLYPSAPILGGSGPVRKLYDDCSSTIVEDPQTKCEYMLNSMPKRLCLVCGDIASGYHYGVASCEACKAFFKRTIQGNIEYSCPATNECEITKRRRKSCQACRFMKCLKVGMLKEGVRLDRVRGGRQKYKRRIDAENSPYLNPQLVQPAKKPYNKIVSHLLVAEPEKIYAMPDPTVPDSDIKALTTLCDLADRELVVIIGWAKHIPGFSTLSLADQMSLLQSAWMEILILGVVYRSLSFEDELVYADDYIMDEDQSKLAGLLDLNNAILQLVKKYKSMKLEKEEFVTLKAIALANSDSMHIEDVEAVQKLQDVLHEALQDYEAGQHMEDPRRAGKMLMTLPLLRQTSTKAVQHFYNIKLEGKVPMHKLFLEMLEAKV
Chain of Hepatocyte nuclear factor 4-alpha (Homo sapiens) (P41235 whole entry, looked up, the tested form may be a part): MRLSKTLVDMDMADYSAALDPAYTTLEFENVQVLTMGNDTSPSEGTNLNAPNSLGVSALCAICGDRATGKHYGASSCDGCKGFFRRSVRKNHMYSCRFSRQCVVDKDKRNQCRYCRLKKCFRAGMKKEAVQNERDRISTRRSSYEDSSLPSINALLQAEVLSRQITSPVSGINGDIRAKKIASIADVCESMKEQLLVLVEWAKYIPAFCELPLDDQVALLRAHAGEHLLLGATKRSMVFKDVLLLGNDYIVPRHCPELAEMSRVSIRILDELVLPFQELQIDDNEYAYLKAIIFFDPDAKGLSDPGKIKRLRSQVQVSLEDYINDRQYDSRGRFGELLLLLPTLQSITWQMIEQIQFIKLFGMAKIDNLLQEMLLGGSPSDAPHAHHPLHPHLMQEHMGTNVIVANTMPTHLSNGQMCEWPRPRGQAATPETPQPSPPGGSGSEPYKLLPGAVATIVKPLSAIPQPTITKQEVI
Chain of Bile acid receptor (Homo sapiens) (Q96RI1 whole entry, looked up, the tested form may be a part): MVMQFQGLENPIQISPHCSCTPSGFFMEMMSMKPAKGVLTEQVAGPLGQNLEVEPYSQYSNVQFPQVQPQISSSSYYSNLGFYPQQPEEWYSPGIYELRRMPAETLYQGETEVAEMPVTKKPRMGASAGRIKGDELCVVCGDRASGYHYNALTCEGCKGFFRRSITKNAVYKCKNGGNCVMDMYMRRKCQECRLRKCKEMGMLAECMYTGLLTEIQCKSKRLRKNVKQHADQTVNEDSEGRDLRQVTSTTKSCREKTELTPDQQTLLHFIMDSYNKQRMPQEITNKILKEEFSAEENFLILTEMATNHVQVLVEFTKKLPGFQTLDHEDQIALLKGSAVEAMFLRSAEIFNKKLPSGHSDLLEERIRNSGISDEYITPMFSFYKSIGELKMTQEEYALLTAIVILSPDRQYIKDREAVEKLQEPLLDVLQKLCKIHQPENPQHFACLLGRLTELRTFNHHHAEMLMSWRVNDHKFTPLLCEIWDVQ
Chain of Glucocorticoid receptor (Homo sapiens) (P04150 whole entry, looked up, the tested form may be a part): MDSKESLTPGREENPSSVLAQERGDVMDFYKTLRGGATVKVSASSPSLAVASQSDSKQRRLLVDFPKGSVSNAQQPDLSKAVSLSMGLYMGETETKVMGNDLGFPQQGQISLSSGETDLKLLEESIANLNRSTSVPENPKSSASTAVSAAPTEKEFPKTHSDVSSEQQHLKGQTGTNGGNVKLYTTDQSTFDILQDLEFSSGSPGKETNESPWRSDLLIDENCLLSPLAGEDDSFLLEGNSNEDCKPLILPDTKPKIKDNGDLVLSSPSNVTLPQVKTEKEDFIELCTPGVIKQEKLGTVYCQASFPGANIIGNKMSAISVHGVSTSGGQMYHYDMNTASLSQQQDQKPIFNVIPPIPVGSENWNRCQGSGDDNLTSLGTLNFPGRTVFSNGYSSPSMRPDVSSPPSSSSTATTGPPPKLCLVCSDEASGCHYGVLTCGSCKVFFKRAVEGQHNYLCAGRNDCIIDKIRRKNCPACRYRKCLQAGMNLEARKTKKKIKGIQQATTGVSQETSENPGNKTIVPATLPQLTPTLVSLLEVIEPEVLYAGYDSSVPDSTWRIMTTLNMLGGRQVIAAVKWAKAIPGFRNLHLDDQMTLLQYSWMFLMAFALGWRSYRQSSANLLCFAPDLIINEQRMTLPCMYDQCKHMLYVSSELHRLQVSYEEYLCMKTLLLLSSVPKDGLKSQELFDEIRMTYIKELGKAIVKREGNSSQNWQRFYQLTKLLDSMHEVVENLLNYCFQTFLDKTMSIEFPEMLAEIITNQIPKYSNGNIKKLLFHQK
Chain of Oxysterols receptor LXR-beta (Homo sapiens) (P55055 whole entry, looked up, the tested form may be a part): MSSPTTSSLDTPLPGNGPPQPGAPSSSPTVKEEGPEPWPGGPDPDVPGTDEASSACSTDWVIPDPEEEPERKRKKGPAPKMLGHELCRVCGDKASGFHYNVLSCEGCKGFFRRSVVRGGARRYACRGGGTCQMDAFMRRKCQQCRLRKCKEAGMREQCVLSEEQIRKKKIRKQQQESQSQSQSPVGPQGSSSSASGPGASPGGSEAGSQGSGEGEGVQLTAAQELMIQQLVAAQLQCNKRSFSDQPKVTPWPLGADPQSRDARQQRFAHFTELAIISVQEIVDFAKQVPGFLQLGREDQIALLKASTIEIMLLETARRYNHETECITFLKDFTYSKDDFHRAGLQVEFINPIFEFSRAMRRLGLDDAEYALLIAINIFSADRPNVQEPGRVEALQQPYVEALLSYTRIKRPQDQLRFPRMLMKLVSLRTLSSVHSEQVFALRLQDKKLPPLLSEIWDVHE
Chain of Oxysterols receptor LXR-alpha (Homo sapiens) (Q13133 whole entry, looked up, the tested form may be a part): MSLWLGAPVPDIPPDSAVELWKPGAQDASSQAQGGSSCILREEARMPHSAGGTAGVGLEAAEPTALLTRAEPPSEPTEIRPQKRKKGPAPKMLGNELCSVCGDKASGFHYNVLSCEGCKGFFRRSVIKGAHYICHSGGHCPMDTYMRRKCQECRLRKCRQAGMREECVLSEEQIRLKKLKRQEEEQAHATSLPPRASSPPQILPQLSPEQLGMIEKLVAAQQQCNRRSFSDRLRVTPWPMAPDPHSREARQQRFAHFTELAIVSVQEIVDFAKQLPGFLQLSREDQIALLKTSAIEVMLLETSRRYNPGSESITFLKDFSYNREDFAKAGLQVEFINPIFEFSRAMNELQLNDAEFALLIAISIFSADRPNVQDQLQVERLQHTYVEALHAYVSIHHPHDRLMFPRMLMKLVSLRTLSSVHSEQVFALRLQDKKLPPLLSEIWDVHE

C=C(C)CN(CC)c1c([N+](=O)[O-])cc(C(F)(F)F)cc1[N+](=O)[O-]
inactive: [1] | [2] | [3] | [4]

CC1(C)C(C(=O)OC(C#N)c2cccc(Oc3ccccc3)c2)C1(C)C (centres undefined)
inactive: [1] | [5] | [6] | [7] | [4] | [8]

COP(=O)(OC)O/C(C)=C/C(=O)N(C)C
inactive: [1] | [5] | [9] | [4]

CN=C=S
not listed: [2] | [3] | [10]
inactive: all other assays above

CC1(C)C(C=C(Cl)Cl)C1C(=O)OC(C#N)c1cccc(Oc2ccccc2)c1 (centres undefined)
inactive: [1] | [2] | [3] | [7] | [4] | [8]

CC(C)(C)C(=O)C(Oc1ccc(Cl)cc1)n1cncn1 (centres undefined)
inactive: [1] | [3] | [9] | [7] | [8]

COC(=O)c1c(C(F)F)nc(C(F)(F)F)c(C2=NCCS2)c1CC(C)C
inactive: [1] | [5] | [9] | [7] | [4] | [8]

O=c1n(Cl)c(=O)n(Cl)c(=O)n1Cl
inactive: [1] | [3] | [9] | [7]

CCOc1nc(F)cc2nc(S(=O)(=O)Nc3c(Cl)cccc3Cl)nn12
not listed: [2] | [4] | [5]
inactive: all other assays above

COc1cc(Cl)c(OC)cc1Cl
not listed: [2] | [5] | [6]
inactive: all other assays above

CC(C)N1C(=O)N(c2ccccc2)CSC1=NC(C)(C)C
inactive: [1] | [5] | [3] | [8]

N#Cc1c[nH]cc1-c1cccc2c1OC(F)(F)O2
not listed: [6]
inactive: all other assays above
